IL1B secr inh = qHTS for Inhibitors of Inflammasome Signaling: IL-1-beta AlphaLISA Primary Screen | THP-1 LPS/ATP IL-1B secretion, AlphaLISA, 16 h; active compounds read low | actives 4.7% (n = 360,000) | activity change, % at 57.5 µM; in the data active = activity change below about -50%; inconclusive = mostly about -30% to -49%
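Secreted IL-1B measured by AlphaLISA bead assay after 16 h compound exposure of THP-1 cells; compounds (final up to 57.5 uM) added 1 h before LPS (250 ng/mL) and ATP (1.25 mM) stimulation; lower signal means less secretion.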
MCF10A rereplic = A quantitative high throughput screen for small molecules that induce DNA re-replication in MCF 10a normal breast cells. MCF 10A DNA re-replication, Hoechst nuclear intensity, 48 h. Potency, µM (doses to about 46.1 µM), usual class: activators. actives 2.9% (n = 350,000); note: nearly all actives have a fitted effect of over 50% in size
PINK1 expr mod = A Quantitative High throughput Screen to Identify Chemical Modulators of PINK1 Expression; actives 0.2% (n = 410,000); AID 624263, 2012; PINK1 immunofluorescence, high-content cytometry, 24 h; Potency, µM (series often up to 76.6 µM), actives largely listed as activators; active = well fitted activation curve with a large enough effect; inconclusive = small, poorly fitted or top-dose-only effect; cell line not stated here; note: nearly all actives have a fitted effect of over 65% in size
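Stable cell line, 250 cells/well, 12 h attachment; compounds pinned at 5 concentrations, 24 h; CCCP control. Fixed with nuclear dye, primary antibodies 12 h at 10 degrees C, secondary plus cell stain; laser-scanning cytometer read.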
ATXN viability = Viability Counterscreen for Primary qHTS for Inhibitors of ATXN expression. S2 cells (HEK-293 line with an ATXN2-luciferase reporter) viability, CellTiter-Fluor protease fluorescence, 24 h. Potency, µM (titrated, usually from 56.7 µM), most hits filed as cytotoxic. actives 0.49% (n = 400,000); note: nearly all actives have a fitted effect of over 40% in size
SW480 rereplic = A quantitative high throughput screen for small molecules that induce DNA re-replication in SW480 colon adenocarcinoma cells. Potency, µM (doses to about 46.1 µM), most hits filed as activators. SW480 DNA re-replication, Hoechst DNA content imaging, 48 h. actives 1.8% (n = 340,000); note: nearly all actives have a fitted effect of over 55% in size
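Image-based read-out: total Hoechst fluorescence of nuclei (405 nm excitation, 500-530 nm emission), with hits raising the fraction of high-intensity nuclei. SW480 colon cells incubated 48 hr with compounds at 37 C.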
ATXN2 expr inh = Primary qHTS for Inhibitors of ATXN expression. Potency, µM (series often up to 57 µM), most hits filed as inhibitors. HEK-293 ATXN2-luciferase reporter, luminescence, 24 h. actives 0.72% (n = 360,000). AID 1745845, 2022; note: nearly all actives have a fitted effect of over 55% in size
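ATXN2-luciferase reporter cells (luciferase flanked by upstream and downstream ATXN2 gene portions) were treated 24 h at 37 °C with compounds at up to 57 uM. SteadyGlo luminescence gave expression; GF-AFC fluorescence gave viability.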
Hits are given with their value; [ ] = dose if it differs, or a comment. A selection: hits, their analogues and other compounds. The true share with any hit is near 7.1%. Unless noted, calls come from the whole dose curve; as a rule, active = well fitted curve in the direction sought with a large enough effect; inconclusive = small, poorly fitted or top-dose-only effect, or another doubt; inactive = no such curve, though single readings can be large; an effect the other way counts as inactive or inconclusive.

How did Nc1c(C(=O)c2ccccc2)sc2nsc(SCCN3CCCC3)c12 do in these assays?
IL1B secr inh: -104; MCF10A rereplic: 21µM; PINK1 expr mod: inactive; ATXN viability: inactive; SW480 rereplic: inconclusive; ATXN2 expr inh: inconclusive

What do the screens show for `O=C(CSC1=Nc2ccccc2C2=NC(CCC(=O)NC3CCCCC3)C(=O)N12)Nc1cccc(C(F)(F)F)c1` (centres undefined)?
PINK1 expr mod: inactive; ATXN viability: inactive; ATXN2 expr inh: inactive

Results for CCc1ccc(-n2c(SCc3nc(-c4cc(OC)ccc4OC)no3)nnc2-c2ccccc2)cc1 ?
PINK1 expr mod: inactive; ATXN viability: inconclusive; ATXN2 expr inh: inactive

What do the screens show for `COCCCN1CCN(C2Cc3ccccc3Sc3ccc(Cl)cc32)CC1` (centres undefined)?
IL1B secr inh: inactive; MCF10A rereplic: inconclusive; PINK1 expr mod: inactive; ATXN viability: inconclusive; SW480 rereplic: inactive; ATXN2 expr inh: inconclusive

What do the screens show for `Cc1ccc(NC2=C/C(=N/S(=O)(=O)c3cccs3)c3ccccc3C2=O)cc1C`?
IL1B secr inh: inactive; MCF10A rereplic: inconclusive; PINK1 expr mod: inactive; ATXN viability: inactive; SW480 rereplic: inactive; ATXN2 expr inh: inactive

How did Cc1cc(OCC(=O)Nc2cccnc2)c2c(C)cc(=O)oc2c1 do in these assays?
IL1B secr inh: inactive; MCF10A rereplic: inactive; PINK1 expr mod: inactive; ATXN viability: inactive; SW480 rereplic: inactive; ATXN2 expr inh: inactive

How did O=C(CCS(=O)(=O)c1ccc(F)cc1)Nc1nnc(-c2ccco2)o1 do in these assays?
IL1B secr inh: inactive; MCF10A rereplic: inconclusive; PINK1 expr mod: inactive; ATXN viability: inactive; SW480 rereplic: 18.4µM; ATXN2 expr inh: inactive

How did Cc1cccn2c(=O)c3cc(C#N)c(=NC(=O)c4ccco4)n(Cc4ccco4)c3nc12 do in these assays?
IL1B secr inh: inactive; MCF10A rereplic: inactive; PINK1 expr mod: inconclusive; ATXN viability: inactive; SW480 rereplic: inactive; ATXN2 expr inh: inactive

How did CCO[C@@H]1OC(C(=O)N2CCN(Cc3ccc4c(c3)OCO4)CC2)=C[C@H](c2ccc(C(F)(F)F)cc2)[C@H]1CCCO do in these assays?
IL1B secr inh: -60; MCF10A rereplic: inactive; PINK1 expr mod: inactive; ATXN viability: inconclusive; SW480 rereplic: inactive; ATXN2 expr inh: inconclusive

Results for COc1cccc(/C=N/NC(=O)c2cc(-c3cccn3C)n[nH]2)c1O ?
IL1B secr inh: inactive; MCF10A rereplic: inactive; PINK1 expr mod: inactive; ATXN viability: inconclusive; SW480 rereplic: inconclusive; ATXN2 expr inh: inconclusive

Results for COc1cccc(/C=C2\SC(=O)N(CC(=O)NC3CCS(=O)(=O)C3)C2=O)c1 (centres undefined) ?
IL1B secr inh: inactive; MCF10A rereplic: inactive; PINK1 expr mod: inactive; ATXN viability: inactive; SW480 rereplic: inactive; ATXN2 expr inh: inactive

How did COc1ccc(CN(C)C(=O)c2ccc(OCC(=O)Nc3cccc(C(F)(F)F)c3)c(OC)c2)c(OC)c1 do in these assays?
IL1B secr inh: -77; MCF10A rereplic: inconclusive; PINK1 expr mod: inactive; ATXN viability: inactive; SW480 rereplic: inconclusive; ATXN2 expr inh: inactive

How did Cc1nnnn1/C(=C\c1ccccc1)C(=O)OCC(=O)Nc1cccc(S(=O)(=O)N(C)C)c1 do in these assays?
IL1B secr inh: inactive; MCF10A rereplic: inconclusive; PINK1 expr mod: inactive; ATXN viability: inconclusive; SW480 rereplic: inconclusive; ATXN2 expr inh: inactive

What do the screens show for `Cc1cc(/C=N/NC(=O)c2cccc([N+](=O)[O-])c2)c(C)n1-c1ccccc1`?
IL1B secr inh: -79.7; MCF10A rereplic: inactive; PINK1 expr mod: inactive; ATXN viability: inactive; SW480 rereplic: inactive

Results for CSc1cccc(NC(=O)/C=C/c2ccccc2)c1 ?
IL1B secr inh: -63; MCF10A rereplic: inactive; PINK1 expr mod: inactive; ATXN viability: inactive; SW480 rereplic: inactive; ATXN2 expr inh: inactive

What do the screens show for `O=C(c1ccc([N+](=O)[O-])s1)N1CCCc2ccccc21`?
IL1B secr inh: inconclusive; MCF10A rereplic: inactive; PINK1 expr mod: inconclusive; ATXN viability: inactive; SW480 rereplic: 6.5µM; ATXN2 expr inh: inconclusive

How did Cc1ccc(O)c(-c2cc(-c3ccccc3C)[nH]n2)c1 do in these assays?
IL1B secr inh: -95; MCF10A rereplic: inconclusive; PINK1 expr mod: inactive; ATXN viability: inconclusive; SW480 rereplic: inconclusive; ATXN2 expr inh: inactive

What do the screens show for `FC(F)(F)Oc1ccc(NC(=S)Nc2ccc(OC(F)(F)F)cc2)cc1`?
IL1B secr inh: inactive; MCF10A rereplic: inactive; PINK1 expr mod: 15.8µM; ATXN viability: inconclusive; SW480 rereplic: inactive

Results for CC(CN1CCN(C)CC1)OC(=O)c1ccc(Cl)cc1 (centres undefined) ?
IL1B secr inh: -84; MCF10A rereplic: inconclusive; PINK1 expr mod: inactive; ATXN viability: inactive; SW480 rereplic: inactive; ATXN2 expr inh: inactive

How did COc1cc2nc(N3CCCN(C)CC3)nc(Nc3ccncc3)c2cc1OC do in these assays?
PINK1 expr mod: inactive

What do the screens show for `COc1ccc(-c2cc(C(F)F)n3ncc(C(=O)Nc4cc(OC)ccc4OC)c3n2)cc1`?
PINK1 expr mod: inactive; ATXN viability: inactive; ATXN2 expr inh: inactive

How did COc1cc(C#Cc2c(-c3cncn3C)n(C)c3ccc(-c4ccc(OC)nc4)cc23)cc(OC)c1 do in these assays?
IL1B secr inh: inactive; MCF10A rereplic: inconclusive; PINK1 expr mod: inactive; ATXN viability: inconclusive; SW480 rereplic: inactive; ATXN2 expr inh: 28µM

Results for CSc1ccc(CCNC(=O)c2ccc3c(c2)nc2n3CCCCC2)cc1 ?
PINK1 expr mod: inactive

Results for CCOC(=O)c1c(NC(C)=O)sc2c(OCC(O)CNC(C)(C)C)c(Br)ccc12 (centres undefined) ?
IL1B secr inh: -72; MCF10A rereplic: inconclusive; PINK1 expr mod: inactive; SW480 rereplic: inconclusive

What do the screens show for `Cc1ccccc1NC(=O)/C(C#N)=C\c1cn(CC(=O)O)c2ccccc12`?
IL1B secr inh: inactive; MCF10A rereplic: inactive; PINK1 expr mod: inactive; ATXN viability: inconclusive; SW480 rereplic: inconclusive; ATXN2 expr inh: inactive

What do the screens show for `Cn1nnc2cc(NC(=O)Nc3ccccc3F)ccc21`?
IL1B secr inh: inconclusive; PINK1 expr mod: inactive; ATXN viability: inactive

How did O=C(Cc1cccs1)N1CCN=C1SCc1cccc(F)c1 do in these assays?
IL1B secr inh: inactive; MCF10A rereplic: inactive; PINK1 expr mod: inactive; ATXN viability: inactive; SW480 rereplic: inactive

What do the screens show for `CCc1cccc(NC(=O)CSC2=Nc3ccccc3N=C(c3ccc(F)cc3)C2)c1`?
PINK1 expr mod: inactive; ATXN viability: inactive; ATXN2 expr inh: inactive

Results for O=C(CSc1ncn(-c2ccccc2)n1)c1cccs1 ?
IL1B secr inh: -52.5; MCF10A rereplic: inactive; PINK1 expr mod: inactive; ATXN viability: inactive; SW480 rereplic: inactive; ATXN2 expr inh: inactive

What do the screens show for `O=C(NC1CCCCCC1)c1c(F)c(F)c(F)c(F)c1F`?
IL1B secr inh: -91; MCF10A rereplic: inconclusive; PINK1 expr mod: inactive; ATXN viability: inactive; SW480 rereplic: inactive; ATXN2 expr inh: inactive

What do the screens show for `COC(=O)/C=C/C(=O)Nc1ccc(O)c(Cl)c1`?
IL1B secr inh: -99; MCF10A rereplic: inconclusive; PINK1 expr mod: inactive; ATXN viability: inactive; SW480 rereplic: inconclusive; ATXN2 expr inh: inactive
